Screening data (PubChem)
PAFAH2 FP inh – PAFAH2 enzyme inhibitors, primary screen, biochemical, fluorescence polarization, human; Platelet-activating factor acetylhydrolase 2, cytoplasmic (Homo sapiens), Q99487; recombinant PAFAH2, FP-rhodamine activity probe; inhibition, % at 3.39 µM; hit rate 0.99% among 340,000; AID 492956, 2010;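 active = inhibition above the mean over all tested compounds plus 3 SD, cut at about 30% in these data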;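 also: inhibitors block probe labeling of enzyme so polarization drops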
PAFAH1B2 FP inh – PAFAH1B2 enzyme inhibitors, primary screen, biochemical, fluorescence polarization, human. Platelet-activating factor acetylhydrolase IB subunit alpha2 (Homo sapiens), P68402. AID 492953, 2010. hit rate 1.2% among 340,000. inhibition, % at 3.39 µM. recombinant PAFAH1B2, FP-rhodamine activity probe;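 active = inhibition above the mean of all tested compounds plus 3 SD, cut at about 24% in these data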
Target sequence (P68402 whole entry, looked up): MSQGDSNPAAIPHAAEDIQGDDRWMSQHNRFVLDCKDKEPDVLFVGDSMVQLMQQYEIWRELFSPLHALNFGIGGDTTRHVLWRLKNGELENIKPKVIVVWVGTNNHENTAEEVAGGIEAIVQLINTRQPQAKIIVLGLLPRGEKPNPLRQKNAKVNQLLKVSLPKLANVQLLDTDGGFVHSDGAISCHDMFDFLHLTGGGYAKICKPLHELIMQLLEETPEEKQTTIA
DAGLB inhibitor – DAGLB lipase inhibitors, primary screen, biochemical, fluorescence, HTS | Diacylglycerol lipase-beta (Homo sapiens), Q8NCG7 | hit rate 0.059% among 340,000 | AID 504411, 2011 | inhibition, % at 5.17 µM | HEK293T DAGLB membrane lysate, EnzChek fluorogenic substrate; in the data active = inhibition above about 34%
ATG4B inhibitor – ATG4B protease inhibitors, primary screen, biochemical, fluorescence, uHTS; ATG4B cleavage of LC3-PLA2, NBD-HPC fluorescence, 1 h; hit rate 0.51% among 340,000; AID 504462, 2011; inhibition, % at 8.33 µM; in the data active = inhibition above about 40%
Target sequence (Q9Y4P1 whole entry, looked up): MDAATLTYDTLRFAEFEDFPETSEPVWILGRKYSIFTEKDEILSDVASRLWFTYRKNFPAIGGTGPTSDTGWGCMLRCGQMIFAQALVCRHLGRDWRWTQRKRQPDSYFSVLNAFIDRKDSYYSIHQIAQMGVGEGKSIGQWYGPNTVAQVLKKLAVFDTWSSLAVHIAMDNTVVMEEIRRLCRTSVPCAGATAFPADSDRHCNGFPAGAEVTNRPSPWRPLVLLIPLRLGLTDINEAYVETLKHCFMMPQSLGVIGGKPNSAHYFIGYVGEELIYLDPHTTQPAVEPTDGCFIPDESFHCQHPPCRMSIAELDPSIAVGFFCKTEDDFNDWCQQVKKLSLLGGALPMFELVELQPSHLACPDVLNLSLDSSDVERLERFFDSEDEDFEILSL
PAFAH1B3 FP inh – PAFAH1B3 enzyme inhibitors, primary screen, biochemical, fluorescence polarization, human | inhibition, % at 3.39 µM | Platelet-activating factor acetylhydrolase IB subunit alpha1 (Homo sapiens), Q15102 | recombinant PAFAH1B3, FP-rhodamine probe | hit rate 0.28% among 340,000;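 active = inhibition above the screen-wide average of all tested compounds plus 3 SD, cut at about 25% in these data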
pPAFAH inh – pPAFAH enzyme inhibitors, primary screen, biochemical, fluorescence polarization, human; inhibition, % at 3.39 µM; recombinant pPAFAH, FP-rhodamine probe fluorescence polarization; hit rate 1.5% among 330,000; AID 463082, 2010;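 active = inhibition above the mean inhibition across the screen plus 3 SD, cut at about 25% in these data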;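 also: inhibitors block binding of the rhodamine activity-based probe so polarization drops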
ATG4B conf – ATG4B protease inhibitors, retest, confirmation, biochemical, fluorescence, single concentration. ATG4B protease fluorescent substrate cleavage assay. inhibition, % at 8.33 µM. hit rate 92% among 320. shares compounds with ATG4B inhibitor. AID 504757, 2011; in the data active = inhibition above about 39%
PLA2 ctr – PLA2 enzyme inhibition, counter-screen for ATG4B inhibitor project, biochemical, single concentration, uHTS hits | shares compounds with ATG4B inhibitor | purified PLA2, NBD-C6-HPC fluorescence, 45 min | inhibition, % at 8.33 µM | hit rate 66% among 1,600 | AID 588402, 2011; in the data active = inhibition above about 50%
Hits are given with their value; - = inactive; . = no result given. Most compounds without a hit are left out; they make up all but 3% or so of the library.

SMILES | PAFAH2 FP inh | PAFAH1B2 FP inh | DAGLB inhibitor | ATG4B inhibitor | PAFAH1B3 FP inh | pPAFAH inh | PLA2 ctr | others
Nc1nn(-c2ccccc2)c(N)c1N=Nc1ccccc1 | - | - | - | 44.7 | - | - | - | ATG4B conf=64.2
c1cncc(-c2nc(NCCCN3CCOCC3)c3c4c(sc3n2)CCC4)c1 | - | - | - | 40 | - | - | 57
O=C1C(Cl)=C(NCc2ccco2)C(=O)c2ccccc21 | - | - | - | - | - | . | .
CC(=O)N1CCN(S(=O)(=O)c2cccc(C(=O)N3CCN(S(=O)(=O)c4c(C)c(C)cc(C)c4C)CC3)c2)CC1 | . | . | - | . | . | . | .
O=C(Nc1ccc(S(=O)(=O)Nc2ncccn2)cc1)c1ccc(N2CCCC2=O)cc1 | - | - | - | - | - | - | .
O=C(Oc1c(-c2ccccc2)oc2ccccc2c1=O)c1ccccc1 | - | - | - | 45 | - | - | 64
O=C(c1ccc(OC2CCN(Cc3ccc(C(F)(F)F)cc3)CC2)cc1)N1CCCCC1 | - | - | - | 41 | - | - | 51
O=C(O)c1coc2ccccc12 | . | . | . | - | . | - | .
Cc1nn(-c2ccccc2)c(N)c1N=Nc1ccc(Cl)cc1 | - | - | - | 80.7 | - | - | 88.8
COc1cc(C(CC(=O)Nc2ccc(C)cn2)N2Cc3ccccc3C2=O)cc(OC)c1OC (stereo not drawn) | - | - | - | - | - | - | .
COC(=O)c1ccc(CSc2nnc(-c3c[nH]c4ccccc34)n2-c2ccccc2)cc1 | - | - | - | 46.0 | - | - | 67.0
Cc1csc(=O)n1CCC(=O)OCC(=O)Nc1ccc(Cl)cn1 | - | - | - | - | - | - | .
COc1ccc(CSCCc2n[nH]c(=S)n2-c2ccccc2)cc1C | - | - | - | - | - | - | .
Cc1[nH]c2ccccc2c1C(=O)C(=O)NCC1CCCO1 (stereo not drawn) | - | - | - | - | - | - | .
Cc1cccc(NC(=O)CCNS(=O)(=O)c2ccc(Cl)cc2)c1 | - | - | - | - | - | - | .
CCCc1ccc(C(C)NC(=S)NCc2ccc(F)cc2)cc1 (stereo not drawn) | - | - | - | 59 | - | - | 70
COc1ccc(C2=CC3=C(Br)C(=O)C(C)(OC(=O)C4CCCC4)C(=O)C3=CO2)cc1 (stereo not drawn) | - | - | - | 65.3 | - | 25.4 | 81.3
Cc1nc(-c2ccc(C(=O)Nc3cc(S(N)(=O)=O)ccc3C)cc2)cs1 | - | - | - | - | - | - | .
O=C(COC(=O)c1ccc(F)c(S(=O)(=O)N2CCOCC2)c1)NCc1ccc(Cl)cc1 | - | - | - | - | - | - | .
COc1ccccc1N1CCN(C(=O)CCC(=O)Nc2nnc(C(C)C)s2)CC1 | - | - | - | - | - | - | .
COc1ccc(CCNC(=O)COc2ccc(C)nc2[N+](=O)[O-])cc1 | - | - | - | - | - | - | .
NC(=O)Cc1ccc(C(=O)c2ccc(Cl)cc2)s1 | - | - | - | 57 | - | - | 51
N#C/C(=C\c1cc2ccccc2nc1N1CCCCC1)C(N)=O | - | - | - | - | - | - | .
CCc1cccc(NC(=O)CCCn2nc(CC)n3c(cc4occc43)c2=O)c1 | - | - | - | - | - | - | .
Cc1ccc(S(=O)(=O)N(CC(=O)Nc2cccc([N+](=O)[O-])c2)C2CCCCC2)cc1 | - | - | - | 45 | - | - | 51
SMILES | PAFAH2 FP inh | PAFAH1B2 FP inh | DAGLB inhibitor | ATG4B inhibitor | PAFAH1B3 FP inh | pPAFAH inh | PLA2 ctr | others
CCCCn1c(=O)c2ccccc2c2ccccc2c1=O | - | - | - | 64 | - | - | 75
COc1nc(OCCNC(=O)Nc2ccccc2)nc(N(C)C)n1 | - | - | - | - | - | - | .
Fc1ccc(C2c3[nH]c4ccccc4c3CCN2Cc2cccn2-c2ncccn2)cc1 (stereo not drawn) | - | - | - | 40.8 | - | - | - | ATG4B conf=70.3
CCCCC1=CC2=CC(=O)C(C)(OC(=O)C3CCCC3)C(=O)C2=CO1 (stereo not drawn) | - | - | - | - | - | - | .
Cc1nn(-c2ccccc2)c(N)c1N=Nc1ccccc1 | - | - | - | 72.6 | - | - | 81.2
Cc1ccc(C(=O)c2coc3ccc(O)c(Cl)c23)cc1 | - | - | - | - | - | - | .
COc1ccc(C(=O)Nc2nc(CC(=O)NCCc3ccccc3OC)cs2)cc1 | - | - | - | - | - | - | .
NC(=S)NN=C1CCSCC1 | - | - | - | - | - | . | .
CCCCC(=O)NC(=S)Nc1cccc(Cl)c1N1CCCCC1 | - | - | - | - | - | - | .
Cc1ccc(N(CC(=O)NCc2ccc(F)cc2)C(=O)c2snc(C(N)=O)c2N)cc1C | - | - | - | 59.7 | - | - | 56.9
Cc1ccc(NC(=O)COC(=O)c2ccc(-n3cnnn3)cc2)c(Br)c1 | - | - | - | - | - | - | .
CC(=O)NCCNC(=O)c1ccc(NC2=NC3CS(=O)(=O)CC3S2)cc1 (stereo not drawn) | - | - | - | - | - | - | .
C[C@H](NC(=O)c1ccco1)C(=O)NCc1cccs1 | - | - | - | - | - | - | .
COc1cc(/C=C/C(=O)OCC(=O)N(C)Cc2ccccc2)cc(OC)c1OC | - | - | - | - | - | - | .
CCNc1nc(CSc2ccccc2)nc2sc(C)c(C)c12 | - | - | - | 45 | - | - | - | ATG4B conf=61
Cc1ccsc1CN1CC(=O)N(c2c(C)cccc2C)C1=S | - | - | - | 85 | - | - | 93
Cc1ccccc1/C=N/Nc1ccnc2cc(Cl)ccc12 | - | - | - | 48 | - | - | - | ATG4B conf=65
CCc1nc(N2CCC(C)CC2)c2oc3ccccc3c2n1 | - | - | - | 57 | - | - | 68
CCOc1ccccc1C(=O)Nc1ccc2nc(N3CCN(c4ncccn4)CC3)cc(C)c2c1 | . | . | . | - | . | - | .
COc1ccc(C)cc1S(=O)(=O)N(CC(=O)Nc1cc([N+](=O)[O-])ccc1C)c1ccc(C)c(C)c1 | - | - | - | 77 | - | - | 87
CC1CCCN(C(=O)CSc2cnc3ccccc3n2)C1 (stereo not drawn) | - | - | - | - | - | - | .
C=CCn1c(-c2oc3nc(-c4ccccc4)cc(-c4ccccc4)c3c2N)n[nH]c1=S | - | - | - | 42 | - | - | - | ATG4B conf=70
